Laboratory results: PubChem BioAssay (NCATS)
Results filed as inconclusive are left out. Where a call stands in place of a potency, no number is given. Calls of active or inactive are those of the source. The call rests on the fitted dose curve; in most records, active means well fitted inhibition curve with a large enough effect; inconclusive means small, poorly fitted or top-dose-only effect; inactive means flat fitted curve, though single readings scatter.

target: DNA repair nuclease/redox regulator APEX1 (Homo sapiens) (UniProt P27695); experiment: qHTS Validation Assay for Inhibitors of the Human Apurinic/apyrimidinic Endonuclease 1 (APE1) (AID 1705); settings: purified APE1 endonuclease activity, fluorescence, titration; series mostly up to 57.1 µM
Sequence (P27695 whole entry, looked up): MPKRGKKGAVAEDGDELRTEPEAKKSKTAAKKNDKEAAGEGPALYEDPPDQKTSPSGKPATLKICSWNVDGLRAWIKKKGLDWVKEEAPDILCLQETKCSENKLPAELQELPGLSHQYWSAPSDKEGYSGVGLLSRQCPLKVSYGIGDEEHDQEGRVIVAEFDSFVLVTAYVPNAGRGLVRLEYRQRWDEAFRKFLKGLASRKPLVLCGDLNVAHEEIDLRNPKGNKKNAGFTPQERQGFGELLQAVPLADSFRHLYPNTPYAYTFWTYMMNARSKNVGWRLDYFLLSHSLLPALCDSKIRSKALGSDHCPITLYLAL
Description: Assay Provider: David M. Wilson, III, National Institute on Aging, NIH
Screening Center PI: Austin, C.P.
Screening Center: NIH Chemical Genomics Center [NCGC]
The apurinic/apyrimidinic endonuclease APE1 is the primary mammalian enzyme responsible for the removal of abasic (or AP) sites in DNA and functions centrally in the base excision DNA repair (BER) pathway. […] Thus, targeting APE1 could improve the efficacy of current treatment paradigms by promoting selective sensitization or protection of diseased and normal cells, respectively.
Inhibition of APE1 activity was screened by utilizing double-stranded short substrate containing tetrahydrofuran (THF) abasic site labeled with rhodamine-type fluorophore (TAMRA) at the 5'-end and with non-fluorescent Black Hole Quencher-2 (BHQ-2) at the opposing 3'-end. An increase in the fluorescence intensity due to incision of the abasic site by APE1 was used to measure the enzyme activity.
1. Substrate: 50 nM final concentration of TAMRA/BHQ-2 substrate dispensed throughout the plate.
2. Enzyme: […] nM APE1 final concentration in columns 1, 2, 5-48. Column 1 is neutral (100% activity)
3. Control: Pintool transfer of control inhibitor NSC-13755 to column 2 of all assay plates. Two-fold, 16 pt dilution in duplicate to produce final concentrations in the […] uM - […] nM range.
3. Buffer columns in columns 3 and 4 were used as negative control (no enzyme).
Three uL of enzyme were dispensed to 1536-well Greiner black solid bottom plates. Compounds (23 nL) were transferred via Kalypsys pintool. The plates were incubated for 15 min at room temperature, and then 1 uL of substrate solution was added to start the reaction. The plates were immediately transferred into ViewLux High-throughput CCD imager (Perkin-Elmer) in order to measure the reaction progress in kinetic mode (three reads every 60 seconds) using 525 nm excitation and 598 nm emission fluorescence protocol. The fluorescence intensity difference between the third and the first time points was used to compute reaction progress.
Potency means the concentration at half of the fitted maximal effect.

Structure (SMILES) | Potency
O=C1CC2(CCCC2)CC(=O)N1CCCCN1CCN(c2ncccn2)CC1 | inactive
O=C(CCNNC(=O)c1ccncc1)NCc1ccccc1 | inactive
COC(=O)[C@@H](N)Cc1ccc(O)c(O)c1 | inactive
O=C(CCCN1CCC(O)(c2cccc(C(F)(F)F)c2)CC1)c1ccc(F)cc1 | inactive
CCN(CC)CCNC(=O)c1ccc(NC(C)=O)cc1 | inactive
COCC(=O)O[C@]1(CCN(C)CCCc2nc3ccccc3[nH]2)CCc2cc(F)ccc2[C@@H]1C(C)C | inactive
O=c1[nH]c(=O)n([C@H]2C[C@H](O)[C@@H](CO)O2)cc1Br | inactive
CCCN(CCC)C(=O)C(CCC(=O)O)NC(=O)c1ccccc1 (stereo not given) | inactive
CN(C)CCCN1c2ccccc2Sc2ccc(C(F)(F)F)cc21 | inactive
CN/C(=C\[N+](=O)[O-])NCCSCc1ccc(CN(C)C)o1 | inactive
CCCNC(C)C(=O)Nc1ccccc1C (stereo not given) | inactive
CC(=O)[C@]1(O)Cc2c(O)c3c(c(O)c2[C@@H](O[C@H]2C[C@H](N)[C@H](O)[C@H](C)O2)C1)C(=O)c1ccccc1C3=O | 14.1 µM (active)
CC(N=C(NC#N)Nc1ccncc1)C(C)(C)C (stereo not given) | inactive
C=CCc1ccccc1OCC(O)CNC(C)C (stereo not given) | inactive
O=C(O)CN(CCOCCOCCN(CC(=O)O)CC(=O)O)CC(=O)O | inactive
CNCCCN1c2ccccc2CCc2ccccc21 | inactive
COc1ccc(CN(CCN(C)C)c2ccccn2)cc1 | inactive
CCc1c(C)[nH]c2c1C(=O)C(CN1CCOCC1)CC2 (stereo not given) | inactive
CN(C)CCOC(=O)COc1ccc(Cl)cc1 | inactive
CNC1(C)C2CCC(C2)C1(C)C (stereo not given) | inactive

Structure (SMILES) | Potency
N[C@@H](COP(=O)(O)O)C(=O)O | inactive
CCn1nc(C(=O)O)c(=O)c2cc3c(cc21)OCO3 | inactive
CC[N+](C)(C)c1cccc(O)c1 | inactive
COc1cc(C(=O)OCCCN2CCCN(CCCOC(=O)c3cc(OC)c(OC)c(OC)c3)CC2)cc(OC)c1OC | inactive
C[n+]1cc2c3c(ccc2c2ccc4cc5c(cc4c21)OCO5)OCO3 | inactive
CN(C)CCCN1c2ccccc2Sc2ccccc21 | inactive
CCCOc1ccccc1-c1nc2n[nH]nc2c(=O)[nH]1 | inactive
CCC(=O)c1ccc2c(c1)N(CCCN(C)C)c1ccccc1S2 | inactive
O=C(O)CN(CCN(CC(=O)O)CC(=O)O)CCN(CC(=O)O)CC(=O)O | inactive
CCOC(=O)c1cnc2c(cnn2CC)c1NN=C(C)C | inactive
NC/C=C/C(=O)O | inactive
COC(=O)[C@H]1[C@H]2C[C@@H]3c4[nH]c5cc(OC)ccc5c4CCN3C[C@H]2C[C@@H](OC(=O)c2cc(OC)c(OC)c(OC)c2)[C@@H]1OC | inactive
CCN1CCC[C@H]1CNC(=O)c1c(O)c(Cl)cc(Cl)c1OC | inactive
CSc1ccc(C(=O)c2[nH]c(=O)[nH]c2C)cc1 | inactive
CCOC(=O)C1=C(C)NC(C)=C(C(=O)OC)C1c1cccc([N+](=O)[O-])c1 (stereo not given) | inactive
NC(=O)N1c2ccccc2C=Cc2ccccc21 | inactive
CCN(CC)CCNC(=O)c1cc(S(C)(=O)=O)ccc1OC | inactive
Cc1ccc(/C(=C\CN2CCCC2)c2ccccn2)cc1 | inactive
Cc1ccc(=O)n(-c2ccccc2)c1 | inactive
CN(C)CC/C=C1\c2ccccc2COc2ccccc21 | inactive
